Source: PubChem BioAssay (Tox21)
Records with an inconclusive call do not appear. Active and inactive are the calls of the source. Unless noted, the call rests on the fitted dose curve; in most records, active means well fitted curve in the direction sought with a large enough effect in the repeat runs; inconclusive means weak or mixed curves; inactive means no such curve, though single readings can be large; an effect the other way counts as inactive or inconclusive.

Tests used:
[1] = qHTS assay for small molecules that induce genotoxicity in human embryonic kidney cells expressing luciferase-tagged ATAD5 (AID 651632); further: nearly all actives have a fitted effect of over 15% in size
In short: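 Increased luciferase signal from ATAD5-tagged reporter cells indicates DNA-damage-driven ATAD5 induction. HEK293T cells are treated for 16 hr at 37C before detection with Amplite.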

[2] = qHTS assay for small molecule agonists of the p53 signaling pathway - cell viability (AID 651633; calls by dose curve;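 further: p53RE-bla HCT reporter cells with a stable beta-lactamase p53 reporter; series mostly up to about 83 µM; nearly all actives have a fitted effect of over 30% in size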)
In short: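 Viability counter-read: CellTiter-Glo luminescence (30 min, room temperature) in the same p53RE-bla plates. These plates had been exposed to compounds for 16 h at 37 C.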

[3] = qHTS assay for small molecules that induce genotoxicity in human embryonic kidney cells expressing luciferase-tagged ATAD5 - cell viability (AID 651634; calls by dose curve; further: nearly all actives have a fitted effect of over 25% in size)
In short: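 Cytotoxicity counterscreen in HEK293T cells bearing an ATAD5-luciferase reporter: live-cell protease activity measured by CellTiter-Fluor fluorescence after 15.5 hr compound exposure.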

[4] = qHTS assay for small molecule disruptors of the mitochondrial membrane potential - cell viability (AID 720634; calls by dose curve;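 further: human HepG2 liver cancer cells; series mostly up to about 83 µM; nearly all actives have a fitted effect of over 20% in size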)
In short: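 After overnight attachment at 37 C, HepG2 cells received compound or DMSO vehicle for 1 hr. Viability is then taken from ATP-driven luminescence following a 30 min room-temperature CellTiter-Glo step.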

[5] = qHTS assay to test for compound auto fluorescence at 590 nm (red) in HepG2 cells (AID 720674)
In short: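 We screened compounds on adherent HepG2 cells, incubating them for an hour at 37 C in 5% CO2 before reading emission at 590 nm under 540 nm excitation; values reflect equivalence to Rose Bengal sodium fluorescence.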

[6] = qHTS assay to test for compound auto fluorescence at 535 nm (green) in HepG2 cells (AID 720675)
[7] = qHTS assay to test for compound auto fluorescence at 460 nm (blue) in HEK293 cells (AID 720678)
In short: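 HEK293 cells (2,000 per well, medium with 10% dialyzed FBS) attached for 4-5 hr at 37C, then received compound and stood overnight at 37C, 5% CO2. Blue fluorescence was read at Ex/Em 405/460 nm and expressed relative to triamterene.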

[8] = qHTS assay to test for compound auto fluorescence at 590 nm (red) in HEK293 cells (AID 720679)
In short: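 HEK293 cells (2,000/well, medium with 10% dialyzed FBS) attached for 4-5 hr at 37C, received 23 nL compound and were incubated overnight at 37C, 5% CO2. Red fluorescence was then read at 540/590nm Ex/Em, referenced to Rose Bengal sodium.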

[9] = qHTS assay to test for compound auto fluorescence at 535 nm (green) in HEK293 cells (AID 720680)
[10] = qHTS assay to test for compound auto fluorescence at 460 nm (blue) in HEK293 cell free culture (AID 720681)
In short: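 Blue fluorescence (Ex 405/Em 460 nm, triamterene-equivalent) was read immediately after pin transfer of compound or DMSO into medium (DMEM, 10% FBS) without cells.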

[11] = qHTS assay to test for compound auto fluorescence at 535 nm (green) in HEK293 cell free culture (AID 720682)
In short: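 Measurement is a direct plate read of green fluorescence (485 nm in, 535 nm out) after compound addition to serum-supplemented DMEM lacking cells, with fluorescein used to express intensities.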

[12] = qHTS assay to test for compound auto fluorescence at 590 nm (red) in HEK293 cell free culture (AID 720683)
In short: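 Red-channel autofluorescence of compounds in culture medium (DMEM, 10% FBS), no cells, measured at 540/590 nm. Rose Bengal sodium is the reference fluorophore for equivalence.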

[13] = qHTS assay to test for compound auto fluorescence at 590 nm (red) in HepG2 cell free culture (AID 720684)
In short: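 Plate contents were MEM with 10% FBS plus test compound or DMSO, no cells. Fluorescence was recorded with 540 nm excitation and 590 nm emission.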

[14] = qHTS assay to test for compound auto fluorescence at 535 nm (green) in HepG2 cell free culture (AID 720686)
[15] = qHTS assay to test for compound auto fluorescence at 460 nm (blue) in HepG2 cells (AID 720687)
In short: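 Blue-channel autofluorescence (Ex/Em 405/460 nm, triamterene-equivalent) was measured after 1 hr compound exposure at 37 C, 5% CO2. Cells were HepG2, plated overnight at 37 C in MEM plus 10% FBS.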

[16] = molecular target: Glucocorticoid receptor (Homo sapiens) (UniProt P04150); experiment: qHTS assay to identify small molecule agonists of the glucocorticoid receptor (GR) signaling pathway (AID 720691; active means well fitted activation curve with a large enough effect in the signal ratio in the repeat runs, not every such curve was filed as active; the % refers to the signal ratio)
Sequence of Glucocorticoid receptor (Homo sapiens) (P04150 whole entry, looked up): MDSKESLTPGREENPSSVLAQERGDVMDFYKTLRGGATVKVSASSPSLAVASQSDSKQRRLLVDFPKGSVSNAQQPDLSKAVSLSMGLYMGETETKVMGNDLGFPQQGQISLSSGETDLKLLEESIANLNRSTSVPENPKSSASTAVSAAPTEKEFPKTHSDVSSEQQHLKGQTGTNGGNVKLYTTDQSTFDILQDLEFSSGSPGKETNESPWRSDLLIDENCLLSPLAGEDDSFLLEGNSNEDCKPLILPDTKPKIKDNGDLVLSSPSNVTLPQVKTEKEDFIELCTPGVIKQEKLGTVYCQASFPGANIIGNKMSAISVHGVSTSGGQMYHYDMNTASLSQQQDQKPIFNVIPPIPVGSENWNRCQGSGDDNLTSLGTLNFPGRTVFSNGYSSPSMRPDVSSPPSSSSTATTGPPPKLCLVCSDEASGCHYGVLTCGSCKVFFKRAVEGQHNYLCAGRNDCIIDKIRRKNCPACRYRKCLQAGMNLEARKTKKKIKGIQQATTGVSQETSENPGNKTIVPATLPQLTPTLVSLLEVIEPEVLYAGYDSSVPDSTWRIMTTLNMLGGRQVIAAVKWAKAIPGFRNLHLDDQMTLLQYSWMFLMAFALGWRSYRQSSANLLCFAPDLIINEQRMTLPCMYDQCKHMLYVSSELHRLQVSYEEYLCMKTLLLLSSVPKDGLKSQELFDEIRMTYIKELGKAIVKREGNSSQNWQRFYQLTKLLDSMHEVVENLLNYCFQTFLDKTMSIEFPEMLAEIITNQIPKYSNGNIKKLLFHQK
In short: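 Agonist mode in a HeLa line carrying a GRE-controlled beta-lactamase reporter. Compounds act for 18 h at 37 C before a 2 h room-temperature FRET substrate step and fluorescence reading.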

[17] = molecular target: Glucocorticoid receptor (Homo sapiens) (UniProt P04150); experiment: qHTS assay to identify small molecule antagonists of the glucocorticoid receptor (GR) signaling pathway (AID 720692; active means well fitted inhibition curve with a large enough effect in the signal ratio in the repeat runs, not every such curve was filed as active; the % refers to the signal ratio)
In short: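 Cells plated, rested 4 h at 37 C/5% CO2; compounds in DMSO pin-transferred; dexamethasone added to 5 nM final; 18 h at 37 C; B/G FRET substrate added, 2 h room temperature; fluorescence measured.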

[18] = qHTS assay for small molecule disruptors of the mitochondrial membrane potential (AID 720635)
In short: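 Mitochondrial membrane potential tracked with Mito-MPS dye, red aggregates (ex 540/em 590 nm) against green monomers (ex 490/em 535 nm). Compound treatment 1 hr at 37C, dye 30 min in HepG2.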

[19] = qHTS assay to test for compound auto fluorescence at 460 nm (blue) in HepG2 cell free culture (AID 720685)
In short: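 Compound (23 nL) or DMSO pinned into cell-free MEM with 10% FBS; blue fluorescence read at 405/460 nm excitation/emission, expressed as auto-fluorescence equivalency to triamterene.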
On the % scale 0 is the no-effect control and ±100 the full control effect.

CC(C)C(C)C
inactive: Potency [1] | outcome [2] | outcome [3] | outcome [4] | outcome [5] | outcome [6] | outcome [7] | outcome [8] | outcome [9] | outcome [10] | outcome [11] | outcome [12] | outcome [13] | outcome [14] | outcome [15] | Potency [16] | outcome [17]

CCCCCCCCS(=O)(=O)O
inactive: Potency [1] | outcome [3] | outcome [4] | Potency [18] | outcome [5] | outcome [6] | outcome [7] | outcome [8] | outcome [9] | outcome [10] | outcome [12] | outcome [13] | outcome [19] | outcome [14] | outcome [15]

CCCCN1C(=O)c2ccccc2C1=O
inactive: Potency [1] | outcome [2] | outcome [3] | outcome [4] | outcome [5] | outcome [6] | outcome [7] | outcome [8] | outcome [9] | outcome [10] | outcome [11] | outcome [12] | outcome [19] | outcome [14] | outcome [15] | Potency [16] | outcome [17]

CC/C=C/CCCCCCCCCCOC(C)=O
inactive: Potency [1] | outcome [3] | outcome [4] | Potency [18] | outcome [5] | outcome [6] | outcome [7] | outcome [8] | outcome [9] | outcome [10] | outcome [11] | outcome [12] | outcome [19] | outcome [14] | outcome [15] | Potency [16] | outcome [17]

CNC(C)=O
inactive: Potency [1] | outcome [3] | outcome [4] | outcome [5] | outcome [6] | outcome [7] | outcome [8] | outcome [9] | outcome [10] | outcome [11] | outcome [12] | outcome [19] | outcome [14] | outcome [15] | Potency [16] | outcome [17]

C=CCN(CC=C)CC=C
inactive: Potency [1] | outcome [2] | outcome [3] | outcome [4] | outcome [5] | outcome [6] | outcome [7] | outcome [8] | outcome [9] | outcome [10] | outcome [11] | outcome [12] | outcome [13] | outcome [19] | outcome [15] | Potency [16] | outcome [17]

N=C(N)N1CCc2ccccc2C1
inactive: Potency [1] | outcome [3] | outcome [4] | Potency [18] | outcome [5] | outcome [6] | outcome [7] | outcome [8] | outcome [9] | outcome [10] | outcome [12] | outcome [13] | outcome [19] | outcome [14] | outcome [15] | Potency [16] | outcome [17]

N#CC1(N)CCCCC1
inactive: Potency [1] | outcome [2] | outcome [3] | outcome [4] | outcome [5] | outcome [6] | outcome [7] | outcome [8] | outcome [9] | outcome [10] | outcome [11] | outcome [12] | outcome [13] | outcome [19] | outcome [14] | outcome [15] | Potency [16]

CC(C)OCCO
inactive: Potency [1] | outcome [2] | outcome [3] | outcome [4] | Potency [18] | outcome [5] | outcome [6] | outcome [7] | outcome [8] | outcome [9] | outcome [10] | outcome [12] | outcome [13] | outcome [19] | outcome [14] | outcome [15] | Potency [16] | outcome [17]

C=CCCCCCCCCCCCCCC
inactive: Potency [1] | outcome [2] | outcome [3] | outcome [4] | fluorescence, relative to Rose Bengal [5] -0.0589% [at 18.6 µM] | fluorescence, % of fluorescein control [6] -0.0523% [at 18.6 µM] | fluorescence, % of triamterene [7] 0.0937% [at 18.6 µM] | fluorescence, % of fluorescent control [8] 0.0885% [at 18.6 µM] | fluorescence, % of fluorescein [9] -0.003% [at 18.6 µM] | fluorescence, % of fluorescent control [10] 0.006% [at 18.6 µM] | activity change [11] 0.0547% [at 18.6 µM] | fluorescence, % of fluorescent control [12] -0.342% [at 18.6 µM] | fluorescence, % of fluorescent control [19] -0.0168% [at 18.6 µM] | fluorescence, % of fluorescent control [15] 0.001% [at 18.6 µM] | Potency [16] | outcome [17]

CC/C=C\CCCCCCCCCCOC(C)=O
inactive: Potency [1] | outcome [3] | outcome [4] | Potency [18] | outcome [5] | outcome [6] | outcome [7] | outcome [8] | outcome [9] | outcome [10] | outcome [11] | outcome [12] | outcome [13] | outcome [19] | outcome [14] | outcome [15] | Potency [16] | outcome [17]

CCC(=O)OCCOc1ccccc1
inactive: Potency [1] | outcome [2] | outcome [3] | outcome [4] | outcome [5] | outcome [6] | outcome [7] | outcome [8] | outcome [9] | outcome [10] | outcome [11] | outcome [12] | outcome [13] | outcome [19] | outcome [14] | outcome [15]

NNC(=O)CCCCC(=O)NN
inactive: Potency [1] | outcome [2] | outcome [3] | outcome [4] | outcome [5] | outcome [6] | outcome [7] | outcome [8] | outcome [9] | outcome [10] | outcome [11] | outcome [12] | outcome [13] | outcome [14] | outcome [15] | Potency [16] | outcome [17]

BrCCOc1ccccc1
inactive: Potency [1] | outcome [2] | outcome [3] | outcome [4] | outcome [5] | outcome [6] | outcome [7] | outcome [8] | outcome [9] | outcome [10] | outcome [11] | outcome [12] | outcome [13] | outcome [14] | outcome [15] | Potency [16] | outcome [17]
